# Compound activity as filed in PubChem BioAssay.
# NS1 inh = blocks influenza NS1 protein function | 270,000 tested, 0.4% active | AID 2326 | Potency, µM (series often up to 46.1 µM), for inactives: at the top dose activity, positive = more growth; note: potency is the fitted concentration of half-maximal effect; actives are rising curves; nearly all actives have a fitted effect of over 50% in size
#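 A cell-based growth assay was used: compounds that relieve NS1-induced slow growth of budding yeast raise OD600. Assay medium was yeast nitrogen base with ammonium sulphate and -URA supplement, pH 6.0, with 2% galactose.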
# Pf growth 48h = P. falciparum growth inhibition at 48 hours (one generation); P. falciparum luciferase growth in erythrocytes, 48 h; Potency, µM (top dose mostly 28.7 µM), for the others: at the top dose activity change, negative = inhibition, most hits filed as inhibitors; 310,000 tested, 5.9% active; active = well fitted inhibition curve with a large enough effect; inconclusive = small, poorly fitted or top-dose-only effect, or another doubt; inactive = no such curve, though single readings can be large or run the other way; note: potency is the fitted concentration of half-maximal effect; % is set by controls: 0 for no effect and ±100 for the full control effect
#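 Cell-based growth assay: transgenic P. falciparum expressing firefly luciferase, cultured in red cells within RPMI 1640 containing 0.5% w/v Albumax, 24 mM bicarbonate and gentamycin. A drop in luciferase activity indicates inhibition.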
# SARS PLP yeast = SARS-CoV PLP inhibition in yeast. Potency, µM (top dose mostly 32.9 µM), for inactives: at the highest dose activity, positive = growth rescue, usual class: activators. S. cerevisiae expressing SARS-CoV PLpro, growth rescue. 330,000 tested, 0.19% active. AID 485353; note: potency is the fitted concentration of half-maximal effect; 0% is about no effect; nearly all actives have a fitted effect of over 55% in size
# Pf growth 96h = inhibits malaria parasite growth, 96 h | 320,000 tested, 6.9% active | Potency, µM (highest dose often 28.7 µM), inactives show top-dose activity change, negative = inhibition, hits mostly inhibitors | P. falciparum luciferase reporter growth, 96 h; active = well fitted inhibition curve with a large enough effect; inconclusive = small, poorly fitted or top-dose-only effect, or another doubt; inactive = no such curve, though single readings can be large or run the other way; note: potency is the fitted concentration of half-maximal effect; % is set by controls: 0 for no effect and ±100 for the full control effect
#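 Parasite growth measured via integrated firefly luciferase reporter in P. falciparum. Infected erythrocytes at 2% hematocrit, 0.05% parasitemia final were treated 96 hours at 37 C under 5% CO2, and luminescence was read.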
# CHX counter = affects cycloheximide protein synthesis inhibition readout, counter-screen. cell reporter, cycloheximide protein synthesis inhibition counterscreen. max response, %. 300,000 tested, 12% active. AID 2314; in the data active = max response mostly above about 13%, no sharp cut-off; inactive = mostly below about 14%; note: read at 38.3 µM for the half of the compounds with a filed dose; 0% is about no effect
# Shiga inhibitor = blocks Shiga toxin action in Vero cells; Vero cells, Shiga toxin protein synthesis inhibition reporter; inhibition, % at 38.7 µM; 290,000 tested, 9.2% active; AID 2315; in the data active = inhibition mostly above about 28%, no sharp cut-off; inactive = mostly below about 43%; note: 0% is about no effect
# Active calls of the source: *; ? = inconclusive; · = no result shown; [ ] = remark or other dose. An excerpt weighted towards active compounds, which were near 21% of everything screened. Unless noted, calls come from the whole dose curve.
SMILES,NS1 inh,Pf growth 48h,SARS PLP yeast,Pf growth 96h,CHX counter,Shiga inhibitor
CC(N)[C@H](O)c1ccc(O)c(O)c1 (stereo not given in full),-5%,·,·,·,-6,-14
CCCCCN(C(=O)CCC(=O)OCc1ccc(C(C)C)cc1)c1c(N)n(CCCC)c(=O)[nH]c1=O,·,36%,0%,10µM*,·,·
CC1(C)CC(=O)C2=C(C1)N(c1ccc(Cl)cc1)C(=O)C2(O)C(F)(F)F (stereo not given),4%,4%,6%,-9%,-3,1
COc1cccc(NC(=O)CSc2nc3ccccc3cc2Cc2ccccc2)c1,12%,3.3µM*,1%,7.4µM*,8,-4
Cc1cccc(-n2c(CNC(=O)c3ccc(S(=O)(=O)N(C)C)cc3)nnc2SCC(=O)Nc2ccc(F)cc2)c1,-19%,12µM*,-10%,?,1,-10
Cc1ccc(C)c(N2CCN(C(=O)c3ccc4nc(N5CCOCC5)sc4c3)CC2)c1,-1%,?,-3%,62%,4,2
CC(Sc1nnc(NC2CC2)s1)C(=O)Nc1ccc(N2CCOCC2)cc1 (stereo not given),·,5%,-1%,2%,·,·
COc1ccc(NC(=O)CSc2nc3c(sc4ccccc43)c(=O)n2CCCN2CCCC2)cc1,10%,13µM*,0%,?,5,-4
CCOC(=O)c1c(NC(=O)c2c(C(=O)O)cccc2[N+](=O)[O-])sc(C)c1C,-2%,0%,0%,-19%,-3,34
COc1cc(OC)c2c(c1)C(=O)OC2,2%,11%,-1%,-18%,-2,13
COc1ccc(N=Cc2c(O)n(CC3CCCO3)c(=O)[nH]c2=O)cc1 (stereo not given),-8%,18%,4%,15%,11*,28
Fc1cnc(N/N=C/c2ccc(-c3ccc(Br)cc3)o2)nc1N1CCOCC1,1%,?,-2%,5.9µM*,34*,58*
C1=CC2CC1CC2CN1CCN(Cc2ccccc2)CC1 (stereo not given),-6%,·,-6%,-14%,1,0
Cc1c(NC(=O)c2c(F)c(F)c(F)c(F)c2F)c(=O)n(-c2ccccc2)n1C,-9%,-12%,2%,-2%,-3,-13
Cc1ccc(S(=O)(=O)NCC(=O)N2CCc3ccccc3C2)cc1,7%,?,4%,?,1,-7
Cc1ccc(NC(=S)NC(=O)C2CCC2)cc1C,-7%,-2%,-4%,-8%,53*,101*
Cc1cccc(NC(=O)c2ccc(C(=O)c3ccccc3)cc2)n1,·,88%,·,113%,·,·
CCNc1ccc(C(=O)OCC)cc1NC(=O)c1cccc(S(=O)(=O)N(C)c2ccccc2)c1,?,?,7%,2.3µM*,2,-8
Cc1ccccc1NC(=O)C12CC3CCC1(C)C3(C)CO2 (stereo not given),·,13%,-4%,13%,0,6
Cc1ccc(NC(=O)Cc2ccc(F)cc2)cc1,0%,59%,0%,·,21*,13
Cc1ccnc(NC(=O)COc2ccc3c(c2)CCC3)c1,·,44%,·,68%,·,·
Cc1ccc(-n2nc(C)c3c(C)cc(=O)[nH]c32)cc1,1%,63%,2%,·,21*,32
COc1ccc(-c2nnc(SCC3CCCO3)n2C)cc1 (stereo not given),·,53%,2%,-8%,38*,61
C[C@H](NC(=O)N1CCn2c1nc1ccccc12)C(=O)NCCc1ccccc1,-2%,-18%,-2%,-19%,-2,2
Oc1ccccc1/C=C/c1noc(-c2ccccc2O)n1,0%,-42%,0%,?,33*,70*
SMILES,NS1 inh,Pf growth 48h,SARS PLP yeast,Pf growth 96h,CHX counter,Shiga inhibitor
CCOC(=O)CN1C(=O)/C(=C/c2cccc(Br)c2)Oc2ccccc21,3%,?,-1%,18%,-6,-12
COc1ccc2nc(-n3c(C)ccc3C)sc2c1,-7%,-5%,-6%,·,22*,77*
C[C@H]1c2cccc(O)c2C(O)=C2C(=O)C3(O)C(O)=C(C(N)=O)C(=O)[C@@H](N(C)C)[C@@H]3[C@@H](O)[C@@H]21 (stereo not given in full),·,4.7µM*,·,0.37µM*,·,·
Cc1ccc(S(=O)(=O)N2CCCCC2)cc1C(=O)N1CCCCCC1,·,?,1%,?,·,·
COC(=O)c1ccc(CN2CCCC(CNC(=O)Cc3ccc(OC)cc3)C2)cc1 (stereo not given),13%,21%,-3%,?,1,-4
N#Cc1nc(-c2ccccc2Cl)oc1NCc1ccco1,-29%,1%,-25%,·,22*,47*
COc1ccc(CN(C)C(=O)CCc2ccc(S(=O)(=O)N3CCCCCC3)cc2)c(OC)c1,·,13µM*,-1%,?,·,·
CCCCN(C(=O)Cc1ccc(S(=O)(=O)N2CCOCC2)s1)c1ccccc1,·,?,1%,12µM*,·,·
Cc1ccc2oc(=O)n(CCOc3ccccc3C)c2c1,2%,2.6µM*,1%,9%,-1,-6
COc1ccc(-c2cc(C(=O)N3CCCC3)no2)cc1OC,-10%,70%,-6%,-4%,20*,86*
CCOC(=O)C1=C(COC(=O)c2ccc(OC(C)C)cc2)NC(=O)NC1C (stereo not given),·,?,2%,?,·,·
O=C(COC(=O)c1ccccc1-c1ccccc1[N+](=O)[O-])c1ccccc1,3%,?,-7%,?,22*,20
O=C1CC(O)(c2ccccc2)C(c2ccccc2)=C1c1ccccc1 (stereo not given),·,10µM*,-25%,12µM*,-3,9
O=C(NCC1CCCN(Cc2ccc3nonc3c2)C1)c1ccc(F)cc1 (stereo not given),4%,-14%,-2%,-21%,-1,-13
Cc1cc(C(=O)NCCC(c2ccccc2)c2ccccc2)c(C)o1,-7%,·,-15%,?,26*,40
Cc1c(NCc2ccccc2O)c(=O)n(-c2ccccc2)n1C,21%,1%,2%,6%,3,2
Cc1ccnc(NC(=O)COc2ccc3oc4c(c3c2)CCCC4)c1,-7%,125%,3%,12µM*,43*,66*
COc1ccc(-c2cc(C(F)(F)F)n3nc(C(=O)N4CCN(C(=O)c5ccco5)CC4)cc3n2)cc1,17%,?,8%,15%,-2,-9
Cc1cc(O)c(-c2cc(C(=O)NCc3ccc4c(c3)OCO4)[nH]n2)cc1C,8%,0%,-4%,?,2,84
CC(O)c1nc2ccccc2n1CC(=O)Nc1ccc2c(c1)OCCO2 (stereo not given),·,51%,2%,28%,27*,27
COc1ccc(CN(C)C(=O)Cc2ccc(S(=O)(=O)N3CCOCC3)s2)cc1OC,·,-18%,4%,-25%,·,·
CCCCn1c(SCC(=O)Nc2cc(C(F)(F)F)ccc2Cl)nnc1C(CC)N(C)C (stereo not given),-5%,8.3µM*,0%,?,-5,-12
O=C(CCN1C(=O)c2ccccc2C1=O)Nc1ccc(-c2cn3ccsc3n2)cc1,-19%,6%,-12%,?,33*,52*
NC(=O)NCCc1ccccc1,1%,31%,4%,34%,-2,-6
